Consider eight compounds from PubChem BioAssay (NCI).

Among the test systems are SK-MEL-2 melanoma; EKVX NSCLC; SN12C renal; UO-31 renal; ACHN renal; CAKI-1 renal; A498 renal; CCRF-CEM leukemia; MOLT-4 leukemia; SR leukemia; RPMI-8226 leukemia; OVCAR-8 ovarian; OVCAR-5 ovarian; OVCAR-4 ovarian; SK-OV-3 ovarian; IGROV1 ovarian; OVCAR-3 ovarian; HS 578T breast; NCI/ADR-RES ovarian.
Holding throughout (experiment): NCI-60 one-dose screen, 48 h (100 = growth as untreated, 0 = no growth, -100 = all killed)
Settings in all cases: 10 µM unless noted

The panel holds about 83,000 compounds, 20% with a hit somewhere; the sample as a whole holds those more often.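 Activity criterion: percent growth below 10, measured after cells in 96-well plates were exposed to a single compound concentration for 48 hours.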 Unmarked numbers belong to inactive results. Activity calls are given as the source filed them.

Take `COc1ccc(-c2noc(C(=O)O)c2-c2cc(OC)c(OC)c(OC)c2)cc1`: the growth with SK-MEL-2 melanoma was 13.8%; in the assay with EKVX NSCLC, 44.1%; in the assay on SN12C renal, 38.4%; in the assay with UO-31 renal, 38.8%; in the assay on ACHN renal, 34.7%; in the assay on CAKI-1 renal, 22.6%. Further, the growth is 31.6% in the assay on A498 renal; 7.85% (active) in the assay with CCRF-CEM leukemia; 25.7% with MOLT-4 leukemia; 10.4% in the assay with SR leukemia; 0.35% (active) with RPMI-8226 leukemia; 30.4% in the assay on OVCAR-8 ovarian. Besides, the growth was 87% in the assay with OVCAR-5 ovarian; 76.7% with OVCAR-4 ovarian; 23.5% with SK-OV-3 ovarian; 47% in the assay on IGROV1 ovarian; 9.65% (active) with OVCAR-3 ovarian; 13.3% with HS 578T breast. Further, in the assay with NCI/ADR-RES ovarian, the growth is 27.7%.

Take `O=C1NC2(Nc3ccccc31)C(=O)Nc1c(Cl)cc(Cl)cc12` (stereo not given): the growth with SK-MEL-2 melanoma was 119%; in the assay on EKVX NSCLC it was 98.8%; with SN12C renal, 106%; in the assay with UO-31 renal it was 78.5%; in the assay on ACHN renal it was 107%; in the assay on CAKI-1 renal, 85.1%. Besides, the growth in the assay on A498 renal was 106%; in the assay with CCRF-CEM leukemia, 103%; in the assay on MOLT-4 leukemia, 93%; in the assay with SR leukemia, 93.2%; in the assay on RPMI-8226 leukemia it was 105%; in the assay with OVCAR-8 ovarian it was 102%. Further, the growth was 115% with OVCAR-5 ovarian; 98.9% with OVCAR-4 ovarian; 107% in the assay with SK-OV-3 ovarian; 91.5% with IGROV1 ovarian; 118% with OVCAR-3 ovarian; 100% in the assay on HS 578T breast. For the same compound, the growth in the assay on NCI/ADR-RES ovarian is 108%.

On to `C=CC[Se]C(=O)Cc1c(C)n(C(=O)c2ccc(Cl)cc2)c2ccc(OC)cc12`, for which the growth in the assay with SK-MEL-2 melanoma was 8.51% (active); with EKVX NSCLC it was -62.6% (active); in the assay with SN12C renal, -30.4% (active); with UO-31 renal, -80% (active); with ACHN renal it was -61% (active); in the assay with CAKI-1 renal, -59.3% (active). In addition, the growth with A498 renal is -28.1% (active); in the assay with CCRF-CEM leukemia, 10.5%; in the assay with MOLT-4 leukemia it was 5.11% (active); in the assay on SR leukemia it was 2.02% (active); with RPMI-8226 leukemia, -25.8% (active); in the assay with OVCAR-8 ovarian it was -38.1% (active). Also, the growth is -44.7% (active) in the assay with OVCAR-5 ovarian; -50.7% (active) in the assay on OVCAR-4 ovarian; -83% (active) in the assay with SK-OV-3 ovarian; 2.4% (active) in the assay on IGROV1 ovarian; -40.6% (active) with OVCAR-3 ovarian; -12.7% (active) in the assay on HS 578T breast. For the same compound, in the assay on NCI/ADR-RES ovarian, the growth is -7.75% (active).

Turning to `c1ccc([P+](c2ccccc2)(c2ccccc2)c2ccc3c4ccc([P+](c5ccccc5)(c5ccccc5)c5ccccc5)c5cccc(c6cccc2c63)c54)cc1`, the growth in the assay with SK-MEL-2 melanoma was 18.6%; in the assay with EKVX NSCLC, 12.8%; in the assay with SN12C renal it was 10.5%; with UO-31 renal, 39.4%; in the assay with ACHN renal, 41.3%; in the assay on CAKI-1 renal it was 40.3%. For the same compound, the growth was -11.3% (active) with A498 renal; 26.5% in the assay with CCRF-CEM leukemia; 14.7% with SR leukemia; -8.35% (active) in the assay on RPMI-8226 leukemia; 14.2% with OVCAR-8 ovarian; 23.6% with OVCAR-4 ovarian. In addition, the growth in the assay on SK-OV-3 ovarian is -7.17% (active); in the assay with IGROV1 ovarian, 6.28% (active); in the assay with OVCAR-3 ovarian, 19.3%; with HS 578T breast it was 15.8%; with NCI/ADR-RES ovarian, 72%.

Take `CC(=O)n1nc(C(=O)OC(C)(C)c2ccccc2)c2ccccc21`: the growth in the assay on SK-MEL-2 melanoma was 105%; with EKVX NSCLC, 100%; with SN12C renal, 86.9%; in the assay with UO-31 renal it was 93.2%; in the assay on ACHN renal, 100%; in the assay on CAKI-1 renal, 84.5%. Also, the growth was 96.8% with A498 renal; 83.1% in the assay on CCRF-CEM leukemia; 96.9% in the assay with MOLT-4 leukemia; 95.3% with SR leukemia; 102% in the assay on RPMI-8226 leukemia; 95.4% with OVCAR-8 ovarian. Also, the growth with OVCAR-5 ovarian was 80.7%; in the assay on OVCAR-4 ovarian, 93%; in the assay on SK-OV-3 ovarian, 88.2%; with IGROV1 ovarian, 96.7%; in the assay on OVCAR-3 ovarian, 101%; in the assay with HS 578T breast, 100%. Further, in the assay with NCI/ADR-RES ovarian, the growth is 89.5%.

In the case of `CC(=O)c1c(C)nc2ccccc2c1/C=C/c1ccc(F)cc1`, the growth was 93.3% in the assay on SK-MEL-2 melanoma; 75.5% in the assay on EKVX NSCLC; 93.3% in the assay on SN12C renal; 67.6% in the assay with UO-31 renal; 85.4% in the assay on ACHN renal; 75.7% in the assay with CAKI-1 renal. Further, the growth with A498 renal was 84.6%; in the assay on CCRF-CEM leukemia it was 82%; with MOLT-4 leukemia, 84.1%; with SR leukemia it was 81.2%; in the assay with RPMI-8226 leukemia, 66.5%; in the assay on OVCAR-8 ovarian it was 92.9%. In addition, the growth was 97.7% in the assay on OVCAR-5 ovarian; 76.7% in the assay on OVCAR-4 ovarian; 100% with SK-OV-3 ovarian; 85.1% with IGROV1 ovarian; 92.9% in the assay on OVCAR-3 ovarian; 91.9% in the assay on HS 578T breast. Besides, the growth in the assay with NCI/ADR-RES ovarian was 67.6%.

As to `O=C1/C=C/[C@@H](O)[C@@H]2C[C@@H](O)C[C@H]2/C=C/CCC[C@H](CCc2ccccc2)O1`, the growth was -8.8% (active) in the assay with SK-MEL-2 melanoma; 8.4% (active) with EKVX NSCLC; 11.8% with SN12C renal; 14.7% in the assay with UO-31 renal; 7.03% (active) in the assay with ACHN renal; -8.69% (active) with CAKI-1 renal. Besides, the growth was -28.2% (active) with A498 renal; 13.1% in the assay with CCRF-CEM leukemia; 9.48% (active) in the assay on MOLT-4 leukemia; 9.67% (active) in the assay on SR leukemia; 10.7% in the assay on RPMI-8226 leukemia; 14.4% in the assay with OVCAR-8 ovarian. Besides, the growth with OVCAR-5 ovarian was 19.8%; with OVCAR-4 ovarian it was 24.9%; in the assay with SK-OV-3 ovarian, 28.2%; in the assay with IGROV1 ovarian, 14.7%; with OVCAR-3 ovarian it was -42.1% (active); in the assay on HS 578T breast it was 47.8%. The growth with NCI/ADR-RES ovarian was 5.65% (active).

Take `O=C(/C=C/c1ccccc1)Nc1ncc(Cc2ccccc2Cl)s1`: the growth was 25.7% with SK-MEL-2 melanoma; 38.2% in the assay with EKVX NSCLC; 37.2% in the assay with SN12C renal; 39.2% in the assay on UO-31 renal; 33.3% in the assay with ACHN renal; 26.2% in the assay with CAKI-1 renal. Besides, the growth is -6.96% (active) with A498 renal; 15.9% with CCRF-CEM leukemia; 34.2% in the assay with MOLT-4 leukemia; 17.9% in the assay with SR leukemia; 25.4% with RPMI-8226 leukemia; 39.5% with OVCAR-8 ovarian. The growth is 44% in the assay on OVCAR-5 ovarian; 70.2% with OVCAR-4 ovarian; 44.4% in the assay on SK-OV-3 ovarian; 31.5% with IGROV1 ovarian; -24.2% (active) in the assay with OVCAR-3 ovarian; 28.2% in the assay on HS 578T breast. In the assay on NCI/ADR-RES ovarian, the growth is 9.49% (active).
